In PubChem BioAssay (NCI) one finds growth data, which are given here for 14 compounds.

Some test systems named below: NCI-H23 lung; NCI-H226 lung; NCI-H322M lung; HOP-62 NSCLC; NCI-H460 lung; HOP-92 NSCLC; NCI-H522 lung; A549/ATCC NSCLC; 786-0 renal; COLO 205 colon.
Holding throughout (assay): NCI-60 one-dose screen, 48 h (100 = growth as untreated, 0 = no growth, -100 = all killed)
What all share (settings): 10 µM unless noted

Structures are written as SMILES. This is part of a sample that, as a whole, favours compounds with a hit. Of some 83,000 tested, about 20% had one in any assay.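 Interpretation: 100, growth as untreated; towards 0, rising growth inhibition; 0, no net growth; 0 to -100, cell death. Compounds scoring below 10 were considered active.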 A number with no mark means an inactive call. The source made the active and inactive calls.

Take `Cc1nn(-c2ccc(Cl)cc2)c(=O)n1CCN1CCOCC1`: the growth was 64.5% in the test with NCI-H23 lung; 79.4% in the test on NCI-H226 lung; 92.3% in the test on NCI-H322M lung; 33.8% in the test with HOP-62 NSCLC; 41.7% in the test with NCI-H460 lung; 30.1% in the test on HOP-92 NSCLC. For the same compound, the growth in the test on NCI-H522 lung is 69%; with A549/ATCC NSCLC it was 56.4%; with 786-0 renal, 59.4%; in the test with COLO 205 colon, 107%.

With `COc1cc2nccc(Oc3ccc(NC(=O)C4(C(=O)Nc5ccc(F)cc5)CC4)cc3)c2cc1OC(=O)c1ccc(N)cc1`, the growth was 37.8% in the test with NCI-H23 lung; 55.7% in the test with NCI-H226 lung; 43% with NCI-H322M lung; 11.7% with HOP-62 NSCLC; 24.7% in the test with NCI-H460 lung; -13.3% (active) in the test with HOP-92 NSCLC. Moreover, the growth with NCI-H522 lung was 21.4%; with A549/ATCC NSCLC, 33.6%; in the test with 786-0 renal it was -17.4% (active); in the test on COLO 205 colon, -36.5% (active).

Regarding `COc1ccc(-c2nsc3c2NC(=O)CC3c2ccc3c(c2)OCO3)cc1` (stereo not given), the growth with NCI-H23 lung was 35.1%; in the test with NCI-H226 lung, 68.4%; in the test with NCI-H322M lung, 43.9%; in the test with HOP-62 NSCLC, 31.2%; in the test on NCI-H460 lung, 19.1%; in the test on HOP-92 NSCLC, 2.96% (active). The growth in the test on NCI-H522 lung is -30.1% (active); in the test with A549/ATCC NSCLC, 26.6%; with 786-0 renal it was 57.5%; in the test with COLO 205 colon, -14.4% (active).

Take `C/C(=N\NC(=S)Nc1ccccc1)c1ccccn1`: the growth with NCI-H23 lung is 59.8%; with NCI-H226 lung, 21.3%; in the test on NCI-H322M lung it was 20.9%; in the test on HOP-62 NSCLC it was 41.4%; with NCI-H460 lung it was 17.3%; with HOP-92 NSCLC, 37.1%. The growth in the test with NCI-H522 lung is 12.6%; in the test with A549/ATCC NSCLC, 45.7%; in the test on 786-0 renal, 32.6%; in the test on COLO 205 colon, 25.6%.

Regarding `O=[N+]([O-])c1ccccc1CN1CCCCC1`, the growth in the test with NCI-H23 lung is 92.8%; in the test with NCI-H226 lung it was 112%; in the test with NCI-H322M lung, 106%; in the test on HOP-62 NSCLC, 107%; in the test with NCI-H460 lung it was 116%; in the test on HOP-92 NSCLC, 89.7%. For the same compound, the growth was 110% in the test with NCI-H522 lung, 106% with A549/ATCC NSCLC, 111% with 786-0 renal and 111% in the test on COLO 205 colon.

Regarding `COc1ccc(/C=C2\CCCC3=C2N=C2SC(C)=NN2C3c2ccc(OC)c(OC)c2)cc1OC` (stereo not given), the growth with NCI-H23 lung was 35.5%; with NCI-H226 lung it was 31%; with NCI-H322M lung, 27.9%; with HOP-62 NSCLC it was 23.1%; with NCI-H460 lung, 19.1%; with HOP-92 NSCLC, 37.2%. Also, the growth in the test on NCI-H522 lung was 35.8%; in the test with A549/ATCC NSCLC, 20.1%; in the test on 786-0 renal it was 53%; in the test on COLO 205 colon, 22.2%.

As for `COc1ccc(C2=Nn3c(nnc3-c3ccc(Cl)cc3N)SC2)cc1`, the growth in the test on NCI-H23 lung is 105%; with NCI-H226 lung, 102%; with NCI-H322M lung it was 109%; in the test on HOP-62 NSCLC, 103%; with NCI-H460 lung it was 104%; in the test with HOP-92 NSCLC, 94.1%. For the same compound, the growth with NCI-H522 lung was 85.6%; in the test with A549/ATCC NSCLC it was 103%; with 786-0 renal it was 107%; with COLO 205 colon, 108%.

As to `Clc1ccc2c(c1)-c1ccccc1C1=NCCN12`, the growth with NCI-H23 lung is 33.4%; in the test with NCI-H226 lung it was 24.7%; in the test on NCI-H322M lung, 25.3%; in the test with HOP-62 NSCLC it was 45.9%; in the test with NCI-H460 lung, 8.92% (active); with HOP-92 NSCLC it was 58.6%. In addition, the growth is 23.2% with NCI-H522 lung, 13% in the test on A549/ATCC NSCLC, 44.8% in the test with 786-0 renal and 7.28% (active) with COLO 205 colon.

Regarding `C=CCn1c(SCC(=O)Nc2ccc(C(=O)/C=C/c3ccccc3)cc2)nnc1-c1ccc(OC)c(OC)c1`, the growth with NCI-H23 lung is 80.7%; in the test with NCI-H226 lung it was 85.9%; in the test with NCI-H322M lung it was 85.9%; in the test on HOP-62 NSCLC, 99.1%; in the test with NCI-H460 lung it was 88.2%; with HOP-92 NSCLC, 82.7%. The growth with NCI-H522 lung is 68.3%; in the test with A549/ATCC NSCLC, 61%; in the test on 786-0 renal it was 75.6%; with COLO 205 colon, 91.2%.

As for `CCCc1n(Cc2ccc3ccccc3n2)cc[n+]1Cc1ccc2ccccc2n1`, the growth in the test with NCI-H23 lung is 13%; in the test on NCI-H226 lung, 38%; with NCI-H322M lung, 72.1%; in the test with HOP-62 NSCLC it was 51.7%; with NCI-H460 lung it was 34.2%; with HOP-92 NSCLC it was 16%. The growth in the test with NCI-H522 lung is 22.8%; in the test with A549/ATCC NSCLC, 62.8%; in the test with 786-0 renal, 85.3%; with COLO 205 colon, -43% (active).

In the case of `CC[C@H](Nc1nc(N)nc(C2CC2)c1C#N)c1nc2cccc(NCc3ccc(C(=O)NO)cc3)c2c(=O)n1-c1ccccc1`, the growth is -14.8% (active) with NCI-H23 lung; -21.9% (active) in the test on NCI-H226 lung; 21.3% in the test with NCI-H322M lung; 5.11% (active) with HOP-62 NSCLC; -15.1% (active) with NCI-H460 lung; -14% (active) in the test on HOP-92 NSCLC. Also, the growth is -29.6% (active) in the test on NCI-H522 lung, -30.6% (active) in the test on A549/ATCC NSCLC, -9.68% (active) in the test on 786-0 renal and -17.8% (active) in the test with COLO 205 colon.

On to `C#CC[C@@H]1C[C@]2(C)[C@H]3CC[C@@H]4[C@H]5C(C(=C)C)CC[C@]5(C(=O)NCCCN5CCN(CCCN)CC5)CC[C@@]4(C)[C@]3(C)CC[C@H]2C(C)(C)[C@H]1OC(C)=O` (stereo not given in full), for which the growth in the test on NCI-H23 lung was 3.21% (active); in the test with NCI-H226 lung, 87.4%; with NCI-H322M lung it was -81.2% (active); with HOP-62 NSCLC it was -59.7% (active); in the test with NCI-H460 lung, -77% (active); with HOP-92 NSCLC, -78.3% (active). Also, the growth in the test with NCI-H522 lung is 4.62% (active); in the test on A549/ATCC NSCLC it was -61.9% (active); in the test with 786-0 renal, -97.5% (active); with COLO 205 colon it was -68.3% (active).

In the case of `COc1ccc(OC)c(Nc2nc(-c3c(C)nc4sccn34)cs2)c1`, the growth in the test on NCI-H23 lung is 69.7%; in the test on NCI-H226 lung it was 65.7%; in the test on NCI-H322M lung it was 93.7%; in the test on HOP-62 NSCLC it was 75.7%; in the test on NCI-H460 lung, 62.4%; with HOP-92 NSCLC, 97.6%. In addition, the growth in the test with NCI-H522 lung was 78.6%; in the test on A549/ATCC NSCLC, 74.6%; in the test on 786-0 renal, 101%; with COLO 205 colon, 100%.

Consider `CC(CN1CCN(C)CC1)CN1c2ccccc2Sc2ccc(C(F)(F)F)cc21` (stereo not given), for which the growth in the test on NCI-H23 lung is 74.3%; in the test with NCI-H226 lung, 81.8%; with NCI-H322M lung it was 80%; with HOP-62 NSCLC it was 85.6%; with NCI-H460 lung, 0.601% (active); in the test with HOP-92 NSCLC, 39.7%. The growth in the test on NCI-H522 lung is 43.8%; in the test on A549/ATCC NSCLC, 41.2%; in the test with 786-0 renal, 52.2%; in the test on COLO 205 colon, -68% (active).
